One assay deals with Furin (Homo sapiens) (UniProt P09958). The assay is described as follows: Furin counterscreen qHTS for Zika virus inhibitors (AID 1347149).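 Note: purified recombinant full-length human furin enzyme at 5 nM; fluorescence gain from furin cutting a BOC-RVRR-AMC peptide substrate over 15 min; top concentration of the series differs between compounds; plate controls were no-inhibitor control for no effect and no-enzyme control for full effect; nearly all actives have a fitted effect of over 70% in size.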 A digest of the protocol: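 Fluorogenic cleavage of BOC-RVRR-AMC (2 microM final, Km ~15 µM) was monitored (ex 340, em 450 nm) at 37C after 15 min RT preincubation of 5 nM furin with compounds in HEPES pH 7.0 buffer with CaCl2 and Triton X-100. Percent inhibition was fitted to a 4-parameter Hill curve.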
Furin (Homo sapiens), sequence (P09958 whole entry, looked up): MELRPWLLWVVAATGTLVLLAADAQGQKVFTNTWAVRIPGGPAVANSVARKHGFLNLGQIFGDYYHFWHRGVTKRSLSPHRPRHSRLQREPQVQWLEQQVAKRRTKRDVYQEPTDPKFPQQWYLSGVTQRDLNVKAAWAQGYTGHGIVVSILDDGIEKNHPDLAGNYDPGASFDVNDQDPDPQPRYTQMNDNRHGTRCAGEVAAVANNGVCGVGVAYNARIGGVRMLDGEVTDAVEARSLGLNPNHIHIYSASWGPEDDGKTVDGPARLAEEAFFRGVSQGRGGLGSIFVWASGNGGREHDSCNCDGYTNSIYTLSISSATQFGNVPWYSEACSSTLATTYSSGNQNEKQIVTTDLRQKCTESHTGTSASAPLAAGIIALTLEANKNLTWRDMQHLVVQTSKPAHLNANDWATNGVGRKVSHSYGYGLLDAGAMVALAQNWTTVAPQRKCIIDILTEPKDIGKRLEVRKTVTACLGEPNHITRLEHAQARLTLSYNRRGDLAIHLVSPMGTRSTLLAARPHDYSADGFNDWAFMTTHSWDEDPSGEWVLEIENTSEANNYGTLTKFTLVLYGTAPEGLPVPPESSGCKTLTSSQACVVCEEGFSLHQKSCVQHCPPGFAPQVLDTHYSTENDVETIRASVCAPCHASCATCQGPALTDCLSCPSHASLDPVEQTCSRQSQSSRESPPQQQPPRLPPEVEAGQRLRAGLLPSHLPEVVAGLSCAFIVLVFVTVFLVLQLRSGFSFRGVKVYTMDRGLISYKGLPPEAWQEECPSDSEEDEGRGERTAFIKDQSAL
(A counterscreen serves to expose hits that act by an unwanted route or on another target.)

In assay [1] the test system is Zika virus NS2B-NS3 protease. Description: Primary screen GU AMC qHTS for Zika virus inhibitors (AID 1347154).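 For activity change, negative = inhibition: 0% = no-inhibitor control and -100% = no-enzyme control.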 Note: nearly all actives have a fitted effect of over 70% in size. Note: potency is the fitted concentration of half-maximal effect. A digest of the protocol: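 Unlinked Zika NS2B hydrophilic domain–NS3 protease complex at 25 nM in 10 mM Tris-HCl pH 8.0, 0.01% Tween 20, with an AMC peptide substrate. Fluorescence change (340/450 nm) over 15 min at room temperature, normalized to controls, fitted to 4-parameter Hill.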
A general note: qHTS replaces the single test concentration by a dilution series.

A short description of assay [2]: Confirmatory screen GU Rhodamine qHTS for Zika virus inhibitors qHTS (AID 1347157).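 Note: plate controls were no-inhibitor wells for no effect and no-enzyme wells for full effect; nearly all actives have a fitted effect of over 70% in size.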 A digest of the protocol: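 Buffer 10 mM Tris-HCl pH 8.0, 0.01% Tween 20. Unlinked protease 25 nM; compound preincubation 15 min, RT, protected from light. Substrate Rhod110, 1.5 microM; ~15% conversion in 15 min.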
The nature of assay [3]: Confirmatory screen NINDS Rhodamine qHTS for Zika virus inhibitors (AID 1347161).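 Note: series mostly up to about 110 µM; plate controls were no-inhibitor control for no effect and no-enzyme control for full effect; nearly all actives have a fitted effect of over 60% in size.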 The method, boiled down: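 Purified NS2B-NS3 protease with the NS2B hydrophilic domain joined by a flexible linker (25 nM) in 10 mM Tris-HCl pH 8.0, 0.01% Tween 20, preincubated 15 min at RT with compound; Rhodamine110 peptide substrate 1.5 µM; fluorescence change over 15 min; 4-parameter Hill fit.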

Assay [4] can be described thus: Tertiary RLuc qRT-PCR qHTS assay for Zika virus inhibitors (AID 1347169). Note: nearly all actives have a fitted effect of over 55% in size. Note: potency is the fitted concentration of half-maximal effect. The method, boiled down: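 Luminescence read-out: live-cell Renilla luciferase substrate applied to infected Vero cells, signal measured after 1-1.5 hrs. Cells had received compound before ZIKV-RLuc (Cambodian strain, MOI 1-2) infection and were incubated 48-72 hrs at 37 degrees C.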
For orientation: In qPCR the cycle at which signal appears reflects the starting amount.

Assay [5] in a line: qHTS to identify inhibitors of the type 1 interferon - major histocompatibility complex class I in skeletal muscle: primary screen against the NCATS Pharmaceutical Collection (AID 1347407).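 Note: luminescence of HiBiT knocked into endogenous HLA-B as interferon-induced MHC class I level; % is set by controls: 0 for no effect and ±100 for the full control effect.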 A digest of the protocol: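 HLA-B HiBiT myoblasts, dexamethasone-free growth medium + 4 ng/ml IFN-b; compounds pinned 1 h after seeding, […] from 46 uM; 24 h, 37 C, 5% CO2; lytic HiBiT detection, 10 min RT, luminescence.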

Assay [6] concerns Zika virus NS2B-NS3 protease (unlinked). The assay is described as follows: Optimization of GU AMC qHTS for Zika virus inhibitors: Unlinked NS2B-NS3 protease assay (AID 1347151).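 For activity change, negative = inhibition: series mostly up to about 52 µM; 0% = no-inhibitor control and -100% = no-enzyme control.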 Note: nearly all actives have a fitted effect of over 80% in size. Note: potency is the fitted concentration of half-maximal effect. A digest of the protocol:
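Fluorescence read-out (340 nm ex / 450 nm em) of AMC peptide cleavage, taken immediately and after 15 min at room temperature (~20% conversion). Enzyme was the unlinked NS2B–NS3 complex at 25 nM in Tris pH 8.0 buffer.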

In assay [7] the test system is Zika virus NS2B-NS3 protease (unlinked complex). Description: Primary screen GU Rhodamine qHTS for Zika virus inhibitors: Unlinked NS2B-NS3 protease assay (AID 1347159). Note: potency is the fitted concentration of half-maximal effect; nearly all actives have a fitted effect of over 60% in size. The method, boiled down:
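Compounds, tested up to 114 microM, were incubated for 15 minutes with 25 nM unlinked NS2B-NS3 protease at pH 8.0. Cleavage of 1.5 microM Rhodamine110 substrate was then followed by fluorescence for 15 minutes.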

The test system of assay [8] is Zika virus NS2B-NS3 protease (linked construct). Description: Primary screen NINDS Rhodamine qHTS for Zika virus inhibitors (AID 1347160). Note: % is set by controls: 0 for no effect and ±100 for the full control effect; nearly all actives have a fitted effect of over 55% in size. The following applies: outcome: dose series up to 57.1 µM unless noted. The method, boiled down: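 Percent inhibition, normalized to uninhibited and enzyme-free controls, is fitted to a 4-parameter Hill equation. Fluorescence change comes from a 15-min cleavage of 1.5 microM bis-peptide Rhodamine110 substrate by 25 nM linked NS2B-NS3 at room temperature.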

Assay [9] deals with Lysine-specific demethylase 5B (Homo sapiens) (UniProt Q9UGL1). Description: Optimization screen for KDM5B Histone Demethylases FDH coupled qHTS against the LOPAC library (AID 1347166). Note: 0% is about no effect. A digest of the protocol:
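KDM5BDeltaAP (200nM final) preincubated 10 min with compound, then 12.5uM H3K4Me3, 25uM a-ketoglutarate, ascorbate, Fe(II), NAD+ and FDH added; 50mM HEPES pH 7.5, 0.01% Tween-20. NADH fluorescence (340/450 nm) change over 30 min, room temperature.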

In assay [10] the target is N-terminal Xaa-Pro-Lys N-methyltransferase 1 (Homo sapiens) (UniProt Q9BV86). The assay is described as follows: qHTS Assay for Inhibitors of N-terminal methyltransferase 1 (NTMT1): LOPAC validation of the NTMT1 SAHH-coupled ThioGlo3 Assay (AID 1347143).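 Note: SAH from peptide methylation measured as thiol fluorescence via SAHH coupling and ThioGlo3; % is set by controls: 0 for no effect and ±100 for the full control effect; nearly all actives have a fitted effect of over 70% in size.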 A digest of the protocol:
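Recombinant human NTMT1 (125nM) was pre-incubated 1 min at room temperature with compounds over a concentration range, then a mix of 100uM SAM, 10uM SAHH and 15uM ThioGlo3 (concentrations in added reagent) was added. ThioGlo3 fluorescence (ex 340/em 450nm) after 30 min was normalized to the initial reading.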

Assay [11] in a line: qHTS to identify inhibitors of the type 1 interferon - major histocompatibility complex class I in skeletal muscle: primary screen against the NCATS LOPAC collection (AID 1347405).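 Note: lytic HiBiT luminescence reporting HLA-B protein level; % is set by controls: 0 for no effect and ±100 for the full control effect.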 The method, boiled down:
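Luminescence from HiBiT fused to endogenous HLA-B in CRISPR-engineered human myoblasts served as the read-out. Cells received 4.0 ng/ml IFN-beta plus compound (seven concentrations, 1:4.3 steps, highest 46 uM final) for 24 hrs before lytic detection.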

A short description of assay [12]: Vero cells viability qHTS for Zika virus inhibitors (AID 1347167). Note: % is set by controls: 0 for no effect and ±100 for the full control effect. A digest of the protocol:
(§1)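 Cells seeded at 2.5 x 10^5 cells/mL in DMEM with 4% FBS and attached overnight at 37 degrees C, then exposed to compound for 24 to 48 hours. Viability read as ATP content by CellTiter Glo luminescence.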

In assay [13] the test system is Zika virus NS2B-NS3 protease (linked construct). The assay is described as follows: Confirmatory screen NINDS AMC qHTS for Zika virus inhibitors (AID 1347152). A digest of the protocol:
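Linked NS2B-NS3 1 nM, Tris pH 8.0/0.01% Tween 20; cpd 15 min RT dark; + Nle-KRR-AMC 10 µM (Km 18.3 µM); read 0 and 15 min, 340/450 nm; %inh vs controls, 4-param Hill.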

The test system of assay [14] is Zika virus NS2B-NS3 protease (unlinked complex). The assay is described as follows: Confirmatory screen GU AMC qHTS for Zika virus inhibitors (AID 1347153). A digest of the protocol:
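Unlinked enzyme 25 nM, Tris pH 8.0/0.01% Tween 20; cpd 15 min RT, dark; + AMC substrate 10 µM (Km 18.3 µM); 340/450 nm read at t0 and 15 min; % inhibition → 4-param fit.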

Assay [15] can be described thus: HepG2 cells viability qHTS for Zika virus inhibitors (AID 1347168). Note: % is set by controls: 0 for no effect and ±100 for the full control effect. A digest of the protocol:
as §1

Inconclusive results are not listed. Unmarked numbers belong to inactive results. Activity calls are given as the source filed them. Calls come from the whole dose curve; as a rule, active = well fitted curve in the direction sought with a large enough effect; inconclusive = small, poorly fitted or top-dose-only effect, or another doubt; inactive = no such curve, though single readings can be large; an effect the other way counts as inactive or inconclusive.

Lysine-specific demethylase 5B (Homo sapiens), sequence (Q9UGL1 whole entry, looked up): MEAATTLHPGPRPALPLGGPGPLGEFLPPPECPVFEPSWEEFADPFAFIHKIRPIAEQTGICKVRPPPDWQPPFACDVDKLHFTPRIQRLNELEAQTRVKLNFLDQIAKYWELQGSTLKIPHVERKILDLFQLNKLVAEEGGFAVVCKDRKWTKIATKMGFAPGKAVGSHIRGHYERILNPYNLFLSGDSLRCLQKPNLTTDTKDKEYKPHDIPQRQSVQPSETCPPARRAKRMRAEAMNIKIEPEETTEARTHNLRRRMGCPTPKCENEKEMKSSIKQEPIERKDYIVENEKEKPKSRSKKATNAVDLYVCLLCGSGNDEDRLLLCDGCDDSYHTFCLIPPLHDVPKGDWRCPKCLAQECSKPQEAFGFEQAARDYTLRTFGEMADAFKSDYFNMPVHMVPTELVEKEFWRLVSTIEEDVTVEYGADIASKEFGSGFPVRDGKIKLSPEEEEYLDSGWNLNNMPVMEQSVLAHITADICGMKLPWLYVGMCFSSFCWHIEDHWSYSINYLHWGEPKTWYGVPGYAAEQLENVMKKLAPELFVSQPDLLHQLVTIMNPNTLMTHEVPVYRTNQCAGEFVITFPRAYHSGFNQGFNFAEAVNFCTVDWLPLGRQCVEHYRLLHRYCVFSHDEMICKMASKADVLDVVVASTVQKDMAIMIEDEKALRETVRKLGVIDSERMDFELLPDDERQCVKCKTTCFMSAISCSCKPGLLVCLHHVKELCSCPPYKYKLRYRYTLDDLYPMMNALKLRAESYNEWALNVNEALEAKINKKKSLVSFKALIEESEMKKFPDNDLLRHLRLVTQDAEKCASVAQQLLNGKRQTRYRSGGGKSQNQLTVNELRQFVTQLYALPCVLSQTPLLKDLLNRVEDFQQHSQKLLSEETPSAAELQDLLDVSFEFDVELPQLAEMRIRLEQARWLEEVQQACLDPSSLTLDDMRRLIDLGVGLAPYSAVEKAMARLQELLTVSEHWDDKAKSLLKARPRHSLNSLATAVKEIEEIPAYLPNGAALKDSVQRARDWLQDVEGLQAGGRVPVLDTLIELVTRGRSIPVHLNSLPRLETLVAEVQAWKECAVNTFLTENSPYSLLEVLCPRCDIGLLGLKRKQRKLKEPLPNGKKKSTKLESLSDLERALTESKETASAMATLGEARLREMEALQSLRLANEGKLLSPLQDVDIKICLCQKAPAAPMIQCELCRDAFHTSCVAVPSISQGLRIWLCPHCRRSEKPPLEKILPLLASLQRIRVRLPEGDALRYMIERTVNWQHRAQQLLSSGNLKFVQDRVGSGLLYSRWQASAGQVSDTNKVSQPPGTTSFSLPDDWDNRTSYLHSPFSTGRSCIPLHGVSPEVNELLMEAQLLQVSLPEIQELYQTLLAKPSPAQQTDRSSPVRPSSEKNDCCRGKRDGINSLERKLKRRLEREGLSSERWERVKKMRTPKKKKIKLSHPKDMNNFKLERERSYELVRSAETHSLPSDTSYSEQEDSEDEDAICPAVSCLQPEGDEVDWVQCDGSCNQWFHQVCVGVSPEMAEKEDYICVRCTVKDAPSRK
N-terminal Xaa-Pro-Lys N-methyltransferase 1 (Homo sapiens), sequence (Q9BV86 whole entry, looked up): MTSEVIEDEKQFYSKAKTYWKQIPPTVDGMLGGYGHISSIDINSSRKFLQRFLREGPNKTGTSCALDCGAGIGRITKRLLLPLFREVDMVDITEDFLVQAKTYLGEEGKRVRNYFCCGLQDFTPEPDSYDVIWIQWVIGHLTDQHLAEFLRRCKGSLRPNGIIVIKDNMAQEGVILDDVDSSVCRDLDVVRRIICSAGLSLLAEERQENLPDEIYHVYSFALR

Turning to `O=C(CCCCC(=O)Nc1c(I)cc(I)c(C(=O)O)c1I)Nc1c(I)cc(I)c(C(=O)O)c1I`, the activity change, negative = inhibition was 9.18% [at 18.8 µM] with Furin (Homo sapiens) and 2.99% [at 5.25 µM] in assay [4]. The Potency result in assay [1], in [2], in [3] and in assay [5] was “inactive” each time.
Turning to `NS(=O)(=O)c1cc(C(=O)NN2C[C@H]3[C@H]4CCC(C4)[C@H]3C2)ccc1Cl`, the Potency result in assay [1] is “inactive”.
As for `O=C1NCCN1CCN1CCC(c2cn(-c3ccc(F)cc3)c3ccc(Cl)cc23)CC1`, the Potency entry in [1] was “inactive”.
As for `Cc1ccc(-c2ccccc2C#N)cc1`, in assay [1], the Potency result was “inactive”.
On to `CC1CCCCN1CCCOC(=O)c1ccc(OC2CCCCC2)cc1` (centres undefined), for which the Potency entry in assay [1] is “inactive”.
For the compound `O=[N+]([O-])c1ccc(-c2nc(-c3ccc(F)cc3)c(-c3ccncc3)[nH]2)cc1`, in assay [6], the Potency result is “inactive”. In addition, the results for the Potency in [7] and in assay [4] were 79.4 µM (active) and 4.66 µM (active), respectively. Moreover, the result in assay [8] and in assay [9] was inactive.
Take `C[N+](C)(C)CCO`: the Potency result in assay [10], in assay [6] and in assay [11] was “inactive” throughout. The call in assay [9] was inactive.
In the case of `O=C(c1cc(O)c(O)c(O)c1)c1ccc(O)c(O)c1O`, in assay [1], the Potency was 0.891 µM (active).
With `COc1c(C)c2c(c(O)c1C/C=C(\C)CCC(=O)OCCN1CCOCC1)C(=O)OC2`, the Potency in [6] was 21.5 µM (active); in assay [4], 0.739 µM (active). Moreover, the compound was classed as inactive in assay [12]. Further, in [5], the Potency result was “inactive”.
For the compound `O=C(COCCOCCOCC(=O)Nc1c(I)cc(I)c(C(=O)O)c1I)Nc1c(I)cc(I)c(C(=O)O)c1I`, the Potency result (with Furin (Homo sapiens); in [1]; in assay [2]; in assay [3]; in assay [4]; in [5]) was “inactive” in each case.
For `CCOC(=O)CN1CCCC1=O`, the Potency result in assay [1] was “inactive”.
With `O=C(NO)c1ccccc1`, the Potency entry in [1] was “inactive”.
With `COC(=O)c1ccc(NC(C)=O)cc1OC`, the Potency entry in [1] was “inactive”.
With `CCN1CCCC1CN` (centres undefined), in [1], the Potency result is “inactive”.
Take `COC(=O)C1=C(C)NC(C)=C(C(=O)OCCc2ccc(N3CCN(C(c4ccccc4)c4ccccc4)CC3)cc2)C1c1cccc([N+](=O)[O-])c1` (centres undefined): in assay [1], the Potency result was “inactive”.
In the case of `C=CCNc1nc(NCC=C)nc(N2CCN(C(c3ccc(F)cc3)c3ccc(F)cc3)CC2)n1`, in [1], the Potency entry is “inactive”.
In the case of `COC(=O)C1=CO[C@@H](O)[C@@H]2C(CO)=CC[C@H]12`, the Potency result in assay [10], in assay [6] and in assay [11] was “inactive” throughout. Also, the call in assay [8] and in assay [9] was inactive.
As for `Cc1cc2nc3ccc(=[N+](C)C)cc-3sc2cc1N`, in assay [1], the Potency entry was “inactive”.
For `N[C@@H](Cc1cc(I)c(O)c(I)c1)C(=O)O`, the Potency entry (with Furin (Homo sapiens); in [13]; in assay [14]; in [4]; in assay [5]) was “inactive” throughout. For the same compound, the call in assay [12] and in assay [15] was inactive.

For the origin of these results see PubChem BioAssay (NCATS).
